# Source: the supplement of paper PMC9399229
# Where a name gives a salt, the structure may show the parent alone. ± gives the standard deviation of the averaged measurements. The full ranking holds about 1,900 compounds; the median of “relative cell viability (CellTiter-Glo), compound alone” is about 1, and the lowest 2% start at about 0.16. Many of the other results were omitted from the sample, so the lowest values are more common in it than they were.
# Test system: Hep3B
# Assay: relative cell viability (CellTiter-Glo), compound alone (fraction); higher = more viable cells (less growth inhibition)
# Conditions: cabozantinib 0 µM; 4 days
row,SMILES,relative cell viability
1,CCn1cc(NC(=S)Nc2cc(Cl)ccc2OC)c(C(N)=O)n1,1.44 ± 0.14
2,C1=N/C2=N/c3ccc(OCCN4CCCC4)c(c3)COC/C=C/COCc3cccc(c3)C(=C1)N2 [Pacritinib (SB1518)],0.1545 ± 0.0015
3,CN(C)c1cccc(-c2c3c(=O)n(-c4ccccc4Cl)[nH]c3cc(=O)n2C)c1,1.12 ± 0.1
4,O=C(NCCS(=O)(=O)c1ccc(C(F)(F)F)cn1)c1ccc(Cl)cc1,1.2 ± 0.049
5,C[C@@H](Oc1cc(-n2cnc3ccc(CN4CCN(C)CC4)cc32)sc1C(N)=O)c1ccccc1C(F)(F)F,0.668 ± 0.04
6,O=C1CCC[C@@H]2[C@H]3CCC[N+]4([O-])CCC[C@@H](CN12)[C@@H]34 (some centres undefined) [Oxymatrine],1.09 ± 0.21
7,CC1CNc2c(cccc2S(=O)(=O)N[C@@H](CCCNC(=N)N)C(=O)N2CC[C@@H](C)C[C@@H]2C(=O)O)C1 (some centres undefined) [Argatroban],1.02 ± 0.17
8,CO[C@H]1C[C@@H]2CC[C@@H](C)[C@@](O)(O2)C(=O)C(=O)N2CCCC[C@H]2C(=O)O[C@H]([C@H](C)C[C@@H]2CC[C@@H](OC(=O)C(C)(CO)CO)[C@H](OC)C2)CC(=O)[C@H](C)/C=C(\C)[C@@H](O)[C@@H](OC)C(=O)[C@H](C)C[C@H](C)/C=C/C=C/C=C/1C,1.04 ± 0.013
9,CCOC(=O)[C@H](CCc1ccccc1)N[C@H]1CCCN2CCC[C@@H](C(=O)O)N2C1=O [Cilazapril Monohydrate],0.947 ± 0.13
10,CC(C)(C)C[C@@H]1N[C@@H](C(=O)N[C@H]2CC[C@H](O)CC2)[C@H](c2cccc(Cl)c2F)[C@]12C(=O)Nc1cc(Cl)ccc12,1.09 ± 0.025
11,O=C1c2c(O)ccc(O)c2C(=O)c2c(NCCNCCO)ccc(NCCNCCO)c21 [Mitoxantrone],0.0757 ± 0.0097
12,O=C1c2c(O)ccc(O)c2C(=O)c2c(NCCNCCO)ccc(NCCNCCO)c21 [Mitoxantrone HCl],0.0676 ± 0.0056
13,O=C1c2cccc(O)c2C(=O)c2c(O)cc(CO)cc21 [Aloe-emodin],0.96 ± 0.11
14,Cc1ccc([N+](=O)[O-])cc1S(=O)(=O)N(C)/N=C/c1cnc2ccc(Br)cn12,0.139 ± 0.01
15,Nc1nc(NC2CC2)cc(-c2cccc(Cl)c2Cl)n1,1.162 ± 0.0077
16,NS(=O)(=O)NCCNc1nonc1/C(=N/O)Nc1ccc(F)c(Br)c1,1.24 ± 0.064
17,Fc1ccc2[nH]ccc2c1-c1nc(N2CCOCC2)c2sc(CN3CCN(CC4CC4)CC3)cc2n1,0.871 ± 0.011
18,Cn1cncc1[C@@](N)(c1ccc(Cl)cc1)c1ccc2c(c1)c(-c1cccc(Cl)c1)cc(=O)n2C [Tipifarnib],0.995 ± 0.046
19,Cc1nc(-c2cn3c(n2)-c2ccc(-c4cnn(C(C)(C)C(N)=O)c4)cc2OCC3)n(C(C)C)n1,1.01 ± 0.032
